Compounds with a hit are over-represented: about 21% of the library has one in this group of screens.
Shiga inhibitor: A qHTS for Small Molecule Inhibitors of Shiga Toxin | 290,000 compounds, 9.2% hits | Vero cells, Shiga toxin protein synthesis inhibition reporter | inhibition, % at 38.7 µM | AID 2315, 2010; in the data active = inhibition mostly above about 28%, no sharp cut-off; inactive = mostly below about 43%; also: 0% is about no effect
Pf growth 96h: Primary qHTS for delayed death inhibitors of the malarial parasite plastid, 96 hour incubation; P. falciparum luciferase reporter growth, 96 h; Potency, µM (highest dose often 28.7 µM), without a hit: at the top dose activity change, negative = inhibition, most hits filed as inhibitors; 320,000 compounds, 6.9% hits; AID 504834, 2011; also: potency is read from the fitted curve at half-maximal effect; % is scaled to controls: 0 for no effect and ±100 for the full control effect
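96 h incubation, 37 C, 5% CO2, of luciferase-reporter P. falciparum-infected RBCs (2% hematocrit, 0.05% parasitemia final) with test compounds; endpoint luminescence.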
Pf growth 48h: Primary qHTS for delayed death inhibitors of the malarial parasite plastid, 48 hour incubation. 310,000 compounds, 5.9% hits. Potency, µM (doses to about 28.7 µM), inactives show top-dose activity change, negative = inhibition, hits mostly inhibitors. AID 504832, 2011. P. falciparum luciferase growth in erythrocytes, 48 h; also: potency is read from the fitted curve at half-maximal effect; % is scaled to controls: 0 for no effect and ±100 for the full control effect
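Here the parasites carry a stable luciferase gene and grow inside erythrocytes in Albumax-based RPMI medium with compound for one erythrocytic cycle. Activity is scored as loss of luminescent signal.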
HCV inhibitor: qHTS Assay for Inhibitors of Hepatitis C Virus (HCV); 340,000 compounds, 3.4% hits; Huh7.5.1 HCVcc-Cre infection, luciferase reporter, 44 h; Potency, µM (doses to about 41.8 µM), for the others: at the top dose activity change, negative = inhibition, most hits filed as inhibitors; also: potency is read from the fitted curve at half-maximal effect; % is scaled to controls: 0 for no effect and ±100 for the full control effect
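Infectious HCV cell culture screen: compound-treated cells (1,000/well, pre-plated 4 h) are infected with HCVcc-Cre at roughly 0.5 moi and grown 44 h. Infection is quantified by luciferase signal after 15 min substrate incubation at room temperature.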
CHX counter: Cycloheximide Counterscreen for Small Molecule Inhibitors of Shiga Toxin; cell reporter, cycloheximide protein synthesis inhibition counterscreen; max response, %; 300,000 compounds, 12% hits; AID 2314, 2010; in the data active = max response mostly above about 13%, no sharp cut-off; inactive = mostly below about 14%; also: read at 38.3 µM for the half of the compounds with a filed dose; 0% is about no effect
HCMV inh: qHTS Assay for inhibitors of the human cytomegalovirus (HCMV) | HFF cells, HCMV-luciferase reporter, 72 h; stronger effect = lower value | activity change, negative = inhibition, % at 57.5 µM | 410,000 compounds, 4.5% hits | AID 1259415, 2018; in the data active = activity change below about -60%; inconclusive = no clear call, values can overlap the other calls; inactive = above about -39%; also: % is scaled to controls: 0 for no effect and ±100 for the full control effect
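Inhibition of viral replication was scored as loss of reporter luminescence in HFFs infected with HCMV-luciferase (MOI 1 PFU/cell) for 72 h; compounds tested at 2 doses, normalized to buffer and Salinomycin controls.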
* marks the source's active call; other numbers are inactive results; i = inactive; ? = inconclusive; nt = not tested or not shown. Unless noted, calls follow the shape of the dose curve; as a rule, active = well fitted inhibition curve with a large enough effect; inconclusive = small, poorly fitted or top-dose-only effect, or another doubt; inactive = no such curve, though single readings can be large or run the other way.

SMILES | Shiga inhibitor | Pf growth 96h | Pf growth 48h | HCV inhibitor | CHX counter | HCMV inh
N#Cc1c(N)n(CCNC(=O)c2ccccc2)c2nc3ccccc3nc12 | -2.4 | ? | ? | 0.0% | -1.7 | -66.1*
Cc1ccc(-n2ncc(N(C)C)c(Cl)c2=O)cc1 | 54.9* | 146.4% | 288.1% | 34.0% | 28.7* | 21.0
CC1=CC(C)(C)Nc2ccc(OC(=O)c3cccnc3)cc21 | 93.5* | nt | 5.22µM* | ? | 27.0* | -91.7*
COc1ccc(CCn2c(C(C)C)nc3oc4ccccc4c(=O)c3c2=O)cc1 | 19.7 | 6.57µM* | 8.28µM* | -27.4% | -0.5 | ?
CC(C)(C)c1ccc(OCC(=O)NNC(=S)NC(=O)c2ccccc2[N+](=O)[O-])c(Br)c1 | -6.4 | ? | 14.9% | -9.5% | -2.5 | 1.2
CCCn1cc(SCC(=O)NC2CCCC2)c2ccccc21 | 18.8 | ? | 9.28µM* | -13.4% | 12.8 | -28.2
COc1ccc(/C(CC2OC(=O)c3ccccc32)=N\NC(N)=O)cc1 (stereo not given) | -0.8 | -9.9% | 19.7% | 16.7% | -2.5 | 1.4
Cc1ccc(C23CC4CC(CC(C(=O)NC(C)C(=O)O)(C4)C2)C3)cc1 (stereo not given) | -4.7 | 38.9% | -9.7% | 36.0% | 2.9 | 12.4
COc1ccc(-c2nc3c(n2O)CCCC3=O)cc1OC | 19.6 | 50.2% | -2.0% | 13.7% | -4.6 | -17.0
COc1ccc(CC(=O)Nc2ccc(-c3nc4ccccc4s3)cc2Cl)cc1 | nt | nt | nt | nt | nt | -9.6
O=S(=O)(NCC(O)c1ccccc1)c1ccc(-c2ccccn2)s1 (stereo not given) | -5.0 | 77.9% | ? | ? | -2.9 | 6.2
CSc1ccc(/C=N/n2c(C3CCCCC3)n[nH]c2=S)cc1 | -7.3 | ? | -8.0% | -6.1% | -2.0 | ?
CC(C)c1ccc2[nH]c(O)c(N=NC(=O)c3cccc(S(=O)(=O)N4CCCCC4)c3)c2c1 | -1.2 | 9.28µM* | ? | 11.2µM* | -3.7 | -23.9
CN(C(=O)c1ccccc1)c1ccccc1C(=O)NCCc1ccccc1 | -2.4 | 6.4% | 4.5% | 4.7% | -1.8 | 34.9
O=C(Nc1cccc([N+](=O)[O-])c1)C1COc2ccccc2O1 (stereo not given) | 15.1 | ? | -11.8% | 7.3% | 11.3* | 77.9
CCOC(=O)N1CCN(Cc2nc(-c3cccs3)no2)CC1 | 80.5* | ? | 78.0% | -8.3% | 29.9* | 0.0
Cn1c(SCc2ccccc2[N+](=O)[O-])nnc1-c1cccnc1 | 51.4* | ? | 61.9% | 36.5% | 23.5* | -23.7
CN(Cc1ccccc1)C(=O)C1CCC(CNS(=O)(=O)c2cccc3cccnc23)CC1 (stereo not given) | 18.6 | ? | ? | ? | -0.7 | -61.9*
COc1ccc(OC)c(NC(=S)N2CCC(C(O)(c3ccccc3)c3ccccc3)CC2)c1 | 15.2 | ? | 9.28µM* | -18.1% | 4.9 | -9.0
CCOC(=O)Cn1c(C)cc(=O)c2ccccc21 | -6.4 | ? | 3.9% | 5.0% | -4.0 | -4.9
COc1ccc(NS(=O)(=O)c2cccc(C(=O)NCCCn3ccnc3)c2)cc1 | nt | -21.7% | 27.9% | -8.2% | nt | 12.5
c1ccc(CCn2nnc3ccccc32)cc1 | 188.7* | 103.8% | 92.3% | -2.2% | 50.0* | 16.6
O=C(C1CC1)N1CCc2cc(Br)cc(S(=O)(=O)N3CCCCCC3)c21 | 3.5 | nt | 1.65µM* | ? | -1.0 | 20.8
CCOC(=O)COc1cccc2c(=O)n(CC(=O)NCc3ccccc3)ccc12 | -12.6 | 44.7% | 19.5% | -5.5% | -1.5 | -70.1*
O=C(/C=C/c1ccc(Cl)cc1)N1CCN(c2ncccn2)CC1 | -2.2 | -7.2% | nt | nt | -5.1 | nt
CCC(C)NC(=S)N1CCN(C)CC1 (stereo not given) | 11.6 | 113.7% | 30.6% | 9.6% | 13.7 | -29.1
CCOc1ccc2ncc(S(=O)(=O)c3ccccc3)c(N3CCN(c4ccccc4)CC3)c2c1 | nt | nt | nt | 7.0% | nt | 18.9
COc1ccccc1C(=O)N/N=C/c1ccc2c(c1)OCO2 | 88.9* | -6.7% | 94.5% | 3.2% | 34.7* | 90.5
COc1ccc(S(=O)(=O)NCc2cccnc2)cc1C(=O)NC1CCCCC1 | -9.5 | 1.4% | -1.4% | nt | -2.8 | 39.3
Nc1ncnc2c1ncn2[C@@H]1O[C@H](CN2CCCS2(=O)=O)[C@@H](O)[C@H]1O | nt | nt | nt | 35.5% | nt | 13.6

Assay outcomes from PubChem.
